Most compounds without a hit are left out; they make up all but 5.5% or so of the library.
Six1-Eya2 blk: qHTS Assay for Inhibitors of the Six1/Eya2 Interaction; activity change, % (test concentration not listed); 360,000 tested, 0.56% active; AlphaScreen GST-Six1/His-Eya2 binding, biochemical; stronger effect = lower value; Homeobox protein SIX1 (Homo sapiens) + Protein phosphatase EYA2 (Homo sapiens), …; in the data active = activity change below about -65%; inconclusive = mostly about -30% to -63%; also: % is scaled to controls: 0 for no effect and ±100 for the full control effect
Target sequence (O00167 whole entry, looked up): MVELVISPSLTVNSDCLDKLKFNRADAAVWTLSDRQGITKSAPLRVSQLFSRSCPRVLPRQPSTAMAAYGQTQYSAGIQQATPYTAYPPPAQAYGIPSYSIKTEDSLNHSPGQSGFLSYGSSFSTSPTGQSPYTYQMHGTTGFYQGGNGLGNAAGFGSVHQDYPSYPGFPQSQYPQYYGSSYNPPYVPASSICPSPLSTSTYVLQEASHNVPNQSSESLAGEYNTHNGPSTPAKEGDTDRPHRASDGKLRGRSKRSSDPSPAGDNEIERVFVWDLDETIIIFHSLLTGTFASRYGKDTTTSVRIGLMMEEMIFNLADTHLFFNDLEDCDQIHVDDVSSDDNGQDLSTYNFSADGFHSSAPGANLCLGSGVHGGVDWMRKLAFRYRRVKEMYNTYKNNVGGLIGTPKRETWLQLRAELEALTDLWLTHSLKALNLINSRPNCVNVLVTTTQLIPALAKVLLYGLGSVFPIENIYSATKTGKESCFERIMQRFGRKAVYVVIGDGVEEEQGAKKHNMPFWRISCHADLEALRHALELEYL
Target sequence (Q15475 whole entry, looked up): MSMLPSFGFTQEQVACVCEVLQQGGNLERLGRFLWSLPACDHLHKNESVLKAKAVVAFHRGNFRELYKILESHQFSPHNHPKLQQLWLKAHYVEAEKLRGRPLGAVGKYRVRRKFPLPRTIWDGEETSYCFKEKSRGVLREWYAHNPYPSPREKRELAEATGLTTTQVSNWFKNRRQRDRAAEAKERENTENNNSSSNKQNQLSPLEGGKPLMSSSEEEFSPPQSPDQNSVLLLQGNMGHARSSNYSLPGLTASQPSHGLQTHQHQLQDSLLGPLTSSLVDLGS
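AlphaScreen with GST-Six1 and His-Eya2 (5X mix: 250 nM and 500 nM), glutathione donor and nickel acceptor beads; buffer 50 mM Tris pH 8.0, 300 mM NaCl, 1 mM TCEP; 1 h at 37 C in the dark.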
CtBP-E1A inh: qHTS Assay for Inhibitors of the CtBP/E1A Interaction. AlphaScreen GST-E1A/His-CtBP binding, 1536-well; stronger effect = lower value. activity change, % (test concentration not listed). 340,000 tested, 0.49% active; in the data active = activity change below about -65%; inconclusive = mostly about -30% to -63%; also: % is scaled to controls: 0 for no effect and ±100 for the full control effect
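Homogeneous bead-based format: GST-tagged E1A captured on glutathione donor beads, His-tagged CtBP on nickel acceptor beads; compounds precede bead addition by 2 h at 37 °C.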
RORg inh: qHTS for inhibitors of ROR gamma transcriptional activity; Nuclear receptor ROR-gamma (Mus musculus), P51450; Drosophila S2 Gal4-RORgamma UAS-luciferase reporter, 20 h; Potency, µM (series often up to 53.6 µM), for inactives: top-dose activity change, negative = inhibition, hits mostly inhibitors; 310,000 tested, 5.4% active; AID 2551, 2010; also: potency is read from the fitted curve at half-maximal effect; % is scaled to controls: 0 for no effect and ±100 for the full control effect; nearly all actives have a fitted effect of over 60% in size
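Drosophila Schneider cells stably carrying a metallothionein-driven Gal4 DBD–ROR gamma fusion and a UAS-Photinus luciferase reporter were exposed to compound for 1 hr, then induced with copper sulfate (700 uM final) for 20 hr at ambient temperature before luminescence reading.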
MBNL1 CUG block: qHTS Assay for Inhibitors of MBNL1-poly(CUG) RNA binding | 280,000 tested, 0.036% active | Potency, µM (highest dose often 57.5 µM), for the others: at the top dose activity change, negative = inhibition, most hits filed as inhibitors | TR-FRET MBNL1-His/biotin-(CUG)12 binding, 665/545 ratio; active = well fitted inhibition curve with a large enough effect in the signal ratio, with a control signal flat, not every such curve was filed as active; inconclusive = small, poorly fitted or top-dose-only effect, or effect the other way, or a change in a side signal; inactive = no such curve, though single readings can be large or run the other way; the % refers to the signal ratio; also: potency is read from the fitted curve at half-maximal effect; % is scaled to controls: 0 for no effect and ±100 for the full control effect
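TR-FRET between His-tagged MBNL1 and biotin-(CUG)12 RNA, detected with Tb anti-His antibody (0.055 ng/ul) and streptavidin-XL665 (5 nM), 60 min at room temperature. Compounds titrated 92 nM to 58 uM; 665/545 nm ratio normalized to buffer and complex controls.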
Gal4-VP16 FLuc: VP16 counterscreen qHTS for inhibitors of ROR gamma transcriptional activity | Drosophila S2 Gal4-VP16 UAS-luciferase, luminescence, 20 h | Potency, µM (titrated, usually from 53.6 µM), without a hit: at the highest dose activity, negative = inhibition, most hits filed as inhibitors | 310,000 tested, 3.5% active | AID 2546, 2010;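 also: Gal4-VP16 expression switched on by copper sulfate through the metallothionein promoter; potency is read from the fitted curve at half-maximal effect; % is scaled to controls: 0 for no effect and ±100 for the full control effect; nearly all actives have a fitted effect of over 50% in size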
CBFb-RUNX1 inh: qHTS Assay for Compounds Blocking the Interaction Between CBF-beta and RUNX1 for the Treatment of Acute Myeloid Leukemia; Runt-related transcription factor 1 (Homo sapiens) + Core-binding factor subunit beta …; AlphaScreen CBFb-His/RUNX1-biotin binding, biochemical; Potency, µM (highest dose often 59.8 µM), inactives show at the highest dose activity, negative = inhibition, actives largely listed as inhibitors; 230,000 tested, under 10 active; AID 1477, 2009; also: % of control where 0% means no effect
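AlphaScreen proximity signal reports loss of binding between His-tagged CBF-beta and biotin-labelled RUNX1, each at 30 nM. Proteins are pre-associated for 20 minutes, compounds added for 15 minutes, then beads for 90 minutes, all at ambient temperature.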
Starred values were filed as active, the others as inactive; ? = inconclusive; nt = not tested or not shown; [ ] = dose if it differs, or a comment. Unless noted, calls follow the shape of the dose curve; as a rule, active = well fitted curve in the direction sought with a large enough effect; inconclusive = small, poorly fitted or top-dose-only effect, or another doubt; inactive = no such curve, though single readings can be large; an effect the other way counts as inactive or inconclusive.

SMILES | Six1-Eya2 blk | CtBP-E1A inh | RORg inh | MBNL1 CUG block | Gal4-VP16 FLuc | CBFb-RUNX1 inh
COc1ccccc1Cc1c(C(C)(C)C)nc2cc(C)c(Br)c(C)n12 | -2 | 4 | nt | nt | nt | nt
CCN(CC)S(=O)(=O)c1cccc2cccnc12 | 5 | -4 | 1% | -5% | 3% | -1%
COc1ccc(CCC(=O)Nc2ccc(N3CCOCC3)c(S(=O)(=O)Nc3ccc(OC)cc3)c2)cc1 | 12 | nt | nt | nt | nt | nt
Cc1c2ccccc2c(C)c2c1ccc1ccccc12 | 11 | 47 | -6% | nt | ? | 14%[21.7 µM]
Cc1nc2sc(C(N)=O)c(N)c2c2c1CCCC2 | ? | ? | 5.6µM* | ? | 5% | 7%
Cc1noc(C)c1C(=O)OCC(=O)Nc1ccc(N2CCOCC2)cc1 | -2 | -17 | nt | nt | nt | nt
COC(=O)/C=C1/S/C(=N/N=C/c2ccco2)NC1=O | 1 | 4 | 14µM* | nt | ? | 7%
C(=N\n1c2ccccc2c2ccccc21)/c1ccccc1 | 1 | 9 | 7% | -2% | 6% | -3%
Cc1cc(C)nc(Nc2cccc(C(F)(F)F)c2)n1 | 3 | nt | 10% | 6% | 5% | nt
COc1cccc(CNC(=S)NC2CC2)c1 | 6 | 5 | 10µM* | -6% | -29% | 10%
Cc1cccc(C)c1-n1c(C)cc(/C=N/NC(N)=S)c1C | -29 | -21 | 0.89µM* | -8% | 0.79µM* | ?
CN(Cc1ccccc1)C(=O)c1ccc(NC(=O)Cc2ccc(NC(=O)C3CCCN(C(=O)C4CC4)C3)cc2)cc1 (configuration not stated) | 5 | 3 | nt | nt | nt | nt
O=c1c2ccccc2cnn1CCOc1ccccc1 | 27 | 0 | 4.5µM* | -14% | 4µM* | 8%
CC1CC(C)CN(S(=O)(=O)c2ccc(C(=O)Nc3nnc(C4CC4)o3)cc2)C1 (configuration not stated) | -13 | -5 | 0.56µM* | -5% | 0.63µM* | nt
CC(=O)Nc1ccc(C2C(=O)c3ccccc3C2=O)cc1 | -11 | -1 | 1% | ? | -2% | -4%
COC(=O)CSc1nc(N)c2c3c(sc2n1)CCCC3 | -10 | -4 | ? | 3% | 5% | 6%
COc1cc2c3nnc(-c4ccc(F)cc4)c-3cn(Cc3cccc(C)c3)c2cc1OC | 7 | -2 | ? | -2% | 10µM* | 12%
C=CCn1c(-c2cc(-c3ccccc3)sc2N)n[nH]c1=S | -13 | -10 | 2.2µM* | 20% | 10µM* | -11%
COc1ccc(CC(=O)NCC(=O)NCc2cc(=O)n(C)c(=O)n2C)cc1 | 3 | 1 | -27% | 5% | 17% | nt
CCN1CCN(C(=O)c2cc(COc3ccc4ncccc4c3)on2)CC1 | 0 | 12 | -44% | -7% | ? | -4%
CCc1c(C)nc2ncnn2c1NCCc1ccc(Cl)cc1 | -4 | -15 | ? | 8% | 11µM* | 3%
CCNC(=S)N/N=C/c1ccc(C(=O)O)cc1 | 6 | 9 | 33% | 5% | -12% | -1%
CC1Cc2ccccc2N1NC(=O)c1ccc(Cl)c(S(N)(=O)=O)c1 (configuration not stated) | -85* | -12 | 0% | -12% | -23% | 11%
O=C(O)c1ccc(/C=N/Nc2ccc(F)cc2F)cc1 | 4 | -1 | 13µM* | 13% | ? | -11%
CCN(CC(=O)Nc1ccc2c(c1)OCCO2)C(=O)c1cc(S(=O)(=O)N2CCOCC2)ccc1F | 0 | 4 | nt | nt | nt | nt
SMILES | Six1-Eya2 blk | CtBP-E1A inh | RORg inh | MBNL1 CUG block | Gal4-VP16 FLuc | CBFb-RUNX1 inh
CCCCn1c(N)c(N(CC(C)C)C(=O)c2ccc(OC)c(S(=O)(=O)N3CCOCC3)c2)c(=O)[nH]c1=O | 6 | -4 | nt | nt | nt | nt
CC(=O)c1sc(NC(=O)C2(F)C(F)(F)C(F)(F)C(F)(F)C(F)(F)C2(F)F)nc1C | -2 | 6 | 4µM* | ? | 3.5µM* | 11%
CC(=O)c1cccc(N=c2scc(-c3ccc(S(=O)(=O)N4CCOCC4)cc3)n2CCO)c1 | -23 | -22 | ? | 18%[11.5 µM] | 2µM* | 3%
CCCc1cc(NC(=O)COC(=O)c2nccnc2N)n(-c2ccccc2)n1 | -9 | nt | nt | nt | nt | nt
COc1ccc(NC(=O)c2cnc(C)cn2)c2ncccc12 | nt | nt | 0.32µM* | 0% | 0.56µM* | 11%
COc1ccc(CC(=O)Nc2ccc(-c3cn4cccc(C)c4n3)cc2)cc1OC | -23 | ? | 25% | -1% | -1% | -12%
Cc1cc(NC(=S)Nc2ccc(C)c(Cl)c2)n[nH]1 | -3 | -3 | 0.35µM* | -3% | 1µM* | 5%
Cc1ccnc(NC(=O)c2cc3cc(F)ccc3s2)c1 | 1 | -1 | 3.2µM* | 13% | ? | nt
CCc1ccc(C2(O)CC(C(F)(F)F)=NN2C(=O)Cc2ccc([N+](=O)[O-])cc2)cc1 (configuration not stated) | -6 | 1 | ? | 16% | -5% | 6%
CC1(C)OCC(CSC2=C(SCC3COC(C)(C)O3)C(=O)c3ncccc3C2=O)O1 (configuration not stated) | nt | nt | 11µM* | nt | 16µM* | nt
CCCC(=O)Nc1ccc(C2C(=O)c3ccccc3C2=O)cc1 | 5 | 6 | 11µM* | ? | 11µM* | nt
O=S(=O)(c1ccccc1)N1N=C(c2ccc(Cl)cc2)CC1c1ccco1 (configuration not stated) | -9 | -4 | nt | nt | nt | nt
O=C(/C=C\c1ccco1)NC(=S)Nc1ccccc1O | -13 | -11 | 22µM* | nt | ? | -14%
NC(=O)c1c(NC(=O)c2ccc(N3C(=O)CCC3=O)cc2)sc2c1CCCC2 | -68* | nt | nt | nt | nt | nt
CCN(CC)CCNC(=O)C(=O)NCC1OCCN1S(=O)(=O)c1cccs1 (configuration not stated) | -4 | 3 | nt | nt | nt | nt
C/C(=N\NC(=O)c1cc(C)nc2ccccc12)c1cccs1 | -15 | nt | -33% | nt | -4% | -2%
COc1ccc(N2C(=O)CC(Sc3nnnn3-c3ccc(F)cc3)C2=O)cc1 (configuration not stated) | 4 | 12 | 11µM* | -1% | -15%[10 µM] | -5%
CC(C)C[C@H](NC(=O)[C@H](CC(C)C)NC(=O)[C@H](Cc1ccc(O)cc1)NC(=O)CNC(=O)[C@H](C)NC(=O)[C@H](CO)NC(=O)[C@H](CC(N)=O)NC(=O)[C@H](CC(C)C)NC(=O)[C@@H](NC(=O)[C@H](Cc1c[nH]c2ccccc12)NC(=O)CN)[C@@H](C)O)C(=O)NCC(=O)N1CCC[C@H]1C(=O)N1CCC[C@H]1C(=O)N1CCC[C@H]1C(=O)NCC(=O)N[C@@H](Cc1ccccc1)C(=O)N[C@@H](CO)C(=O)N1CCC[C@H]1C(=O)N[C@@H](Cc1ccccc1)C(=O)N[C@@H](CCCNC(=N)N)C(N)=O | nt | nt | 7% | nt | -4% | 9%
